# Compound activity as filed in PubChem BioAssay.
# HPGD inh – HPGD (human) dehydrogenase inhibition; P15428; purified HPGD, NADH fluorescence kinetic, PGE2 substrate; Potency, µM, most hits filed as inhibitors; 150,000 tested, 4.3% active; active means well fitted inhibition curve with a large enough effect, not every such curve was filed as active; inconclusive means small, poorly fitted or top-dose-only effect, or another doubt; inactive means no such curve, though single readings can be large or run the other way
#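 20 nM HPGD preincubated 15 min at room temperature with compound in 50 mM Tris-HCl pH 8, 0.01% Tween 20. Started with 1 mM NAD+ and 30 uM prostaglandin E2; NADH fluorescence (360/450 nm) read 5 times over 30-s intervals, last minus first.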
# HTT cytoprotect – protects HTT-Q103 PC12 cells, measured by ATP | PC12 HTT-Q103 induced, cytoprotection, ATP luminescence, 40 h | Potency, µM (series often up to 56.4 µM), actives largely listed as activators | 230,000 tested, 0.14% active | AID 1471; further: nearly all actives have a fitted effect of over 45% in size
#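 Quantitative HTS on tebufenozide-induced (100 nM) PC12 cells expressing HTTQ103 exon 1–GFP; compounds tested as a concentration series; survival measured via cellular ATP.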
# KDM4E inh – JMJD2E (human) inhibition | JMJD2E catalytic domain, FDH-coupled NADH fluorescence (FDH is formaldehyde dehydrogenase) | Potency, µM (top dose mostly 57.1 µM), most hits filed as inhibitors | 230,000 tested, 1.6% active | AID 2147; active means well fitted inhibition curve with a large enough effect, not every such curve was filed as active; inconclusive means small, poorly fitted or top-dose-only effect, or another doubt; inactive means no such curve, though single readings can be large or run the other way; further: nearly all actives have a fitted effect of over 50% in size
# CBFb-RUNX1 inh – inhibitors of human CBF-beta and RUNX1 interaction | 230,000 tested, under 10 active | Potency, µM (top dose mostly 59.8 µM), most hits filed as inhibitors | AlphaScreen CBFb-His/RUNX1-biotin binding, biochemical | Q01196+Q13951
# Target sequence (Q01196 whole entry, looked up): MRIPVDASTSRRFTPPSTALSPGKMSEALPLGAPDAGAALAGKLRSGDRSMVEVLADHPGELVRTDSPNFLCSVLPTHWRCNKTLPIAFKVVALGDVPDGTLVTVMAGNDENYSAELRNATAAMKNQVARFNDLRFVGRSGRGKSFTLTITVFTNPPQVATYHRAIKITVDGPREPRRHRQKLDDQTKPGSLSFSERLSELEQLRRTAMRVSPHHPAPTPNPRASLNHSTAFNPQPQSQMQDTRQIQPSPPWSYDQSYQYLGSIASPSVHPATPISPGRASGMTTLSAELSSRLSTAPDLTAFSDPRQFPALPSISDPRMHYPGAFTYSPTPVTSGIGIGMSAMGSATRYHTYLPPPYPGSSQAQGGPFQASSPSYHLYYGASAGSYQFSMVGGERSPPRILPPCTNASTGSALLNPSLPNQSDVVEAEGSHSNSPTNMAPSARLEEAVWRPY
# Target sequence (Q13951 whole entry, looked up): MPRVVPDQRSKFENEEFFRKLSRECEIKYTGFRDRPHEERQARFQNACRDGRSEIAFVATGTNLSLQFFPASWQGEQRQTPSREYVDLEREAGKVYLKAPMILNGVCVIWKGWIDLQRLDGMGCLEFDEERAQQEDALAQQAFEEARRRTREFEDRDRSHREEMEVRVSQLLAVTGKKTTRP
#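 Room-temperature protein-protein interaction test with 30 nM each of His-tagged CBF-beta and biotinylated RUNX1, 15 min with compound, then 90 min with nickel plus streptavidin beads. Signal read in AlphaScreen mode.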
# HTT aggregate – reduces HttQ103-GFP aggregates in PC12 cells; PC12 HttQ103-GFP aggregates, Acumen cytometry, 40 h; Potency, µM (highest dose often 46.1 µM), hits mostly inhibitors; 220,000 tested, 1.1% active; further: nearly all actives have a fitted effect of over 60% in size
#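 PC12/HTTQ103-GFP, ecdysone-inducible; teb 100 nM; cpd qHTS titration; GFP aggregates read on laser cytometer, Ex 488/Em 500-530 nm.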
# ALDH1A1 inh – inhibitors of human aldehyde dehydrogenase 1A1 | P00352 | Purified ALDH1A1, NADH fluorescence, propionaldehyde substrate | Potency, µM (doses to about 75.3 µM), actives largely listed as inhibitors | 220,000 tested, 7.3% active; active means well fitted inhibition curve with a large enough effect, not every such curve was filed as active; inconclusive means small, poorly fitted or top-dose-only effect, or another doubt; inactive means no such curve, though single readings can be large or run the other way
# Hits are given with their value; n = inactive; u = inconclusive; x = not tested or not shown; ! = not confirmed by another sample; [ ] = dose if it differs, or a comment. Compounds with a hit are over-represented: about 9.8% of the library has one in this group of screens. Unless noted, the call rests on the fitted dose curve; in most records, active means well fitted curve in the direction sought with a large enough effect; inconclusive means small, poorly fitted or top-dose-only effect, or another doubt; inactive means no such curve, though single readings can be large; an effect the other way counts as inactive or inconclusive.
SMILES,HPGD inh,HTT cytoprotect,KDM4E inh,CBFb-RUNX1 inh,HTT aggregate,ALDH1A1 inh
Cc1cccn2c(CNC3CCCc4ccccc43)c(C(=O)N3CCCCC3)nc12 (stereo not given),x,n[10 µM],n,n,n[9.22 µM],20µM
COC(=O)CSc1ncnc2c1sc1nc3c(cc12)COC(C)(C)C3,x,n[10 µM],n,n,n,1.4µM
Cc1[nH]nc(SCC(=O)N2CCC(C)CC2)c1[N+](=O)[O-],6.3µM,n,n,n,n,10µM
COC(=O)c1c(N2C(=O)CC(Sc3ccccc3C(=O)O)C2=O)sc2c1CCCC2 (stereo not given),x,x,n,n,n,0.45µM
C=CCn1c(COc2ccccc2)nnc1SCC(=O)N/N=C/c1cc(Cl)ccc1O,n,n,28µM,n,7.9µM,n
COc1ccc(CCNC(=O)CCCn2c(SCC#N)nc3ccccc3c2=O)cc1OC,n,n,n,n,n,n
S=c1[nH]nc(-c2ccc(Cl)cc2)n1/N=C/C=C/c1ccco1,x,n[10 µM],u,u,n[9.22 µM],x
COc1ccc(-c2nc3ccccc3n2Cc2ccc(C)cc2)cc1,n,n,u,n,u,n
Oc1ccc(CN2CCN(Cc3ccccc3)CC2)c2cccnc12,n,n,n,n,n,n
O=c1[nH]c(-c2cccnc2)nc2ccccc12,18µM,n[10 µM],n,n,n,n
COC(=O)c1[nH]c(C)c(/C(O)=C2\C(=O)C(=O)N(CCN3CCOCC3)C2c2ccc(C)o2)c1C (stereo not given),x,n[10 µM],n,n,n[9.22 µM],x
CCOc1cccc2cc(C(=O)NCCC3=CCCCC3)c(=O)oc12,x,n,u,n,n,25µM
CC(C)CCN1C(=O)CC(NNC(=O)c2ccc(S(=O)(=O)N3CCCC3)cc2)C1=O (stereo not given),x,n[10 µM],n,n,n[9.22 µM],13µM
CCOC(=O)c1c(-c2ccco2)csc1N,n,n[10 µM],n,n,n,20µM
C=CCNC(=O)c1ccc(C2SCC(=O)N2Cc2ccccc2)cc1 (stereo not given),x,n[10 µM],n,n,n[9.22 µM],u
Cc1cccc(C)c1NC(=O)CC12CCCN1CCC2,x,n,x,x,n,x
C/C(Cn1nc([N+](=O)[O-])cc1C)=N\NC(=O)COc1ccccc1[N+](=O)[O-],n,n[10 µM],n,n,n,14µM
COc1cccc(/C=C(\CC(=O)O)c2nc3ccccc3s2)c1,x,n,u,n,n,n
O=C(/C=C/c1ccccc1)Oc1cccc(C(=S)N2CCOCC2)c1,x,n,n,n,n,4.5µM
Cc1ccc2cc(C)c(Sc3nnnn3-c3ccccc3)nc2c1,n,x,n,n,n,5.6µM
CC(=O)c1nccs1,n,n,x,n,x,u
COc1ccc(NS(=O)(=O)c2cc(OC)ccc2NC(=O)c2cc(C)oc2C)cc1,n,n,n,n,n,3.16µM
CC(=O)OC1CC2C(C)(C)C(=O)[C@@H]3OC3[C@@]2(C)C2CC[C@]3(C)C(=CC(=O)OC3c3ccoc3)[C@]12C (stereo not given in full),n,x,n,x,x,n
Cc1ccc(S(=O)(=O)N(C)c2ccc3sc(C)nc3c2)cc1,x,n[10 µM],n,n,n[9.22 µM],u
COc1ccc(C2CC(c3ccc(OC)cc3)n3nc(NS(C)(=O)=O)nc3N2)cc1 (stereo not given),x,n[10 µM],n,n,n[9.22 µM],x
SMILES,HPGD inh,HTT cytoprotect,KDM4E inh,CBFb-RUNX1 inh,HTT aggregate,ALDH1A1 inh
COc1ccc(-c2nc3n(c(=O)c2C#N)CCS3)cc1,x,x,n,n,n,n
COC(=O)c1c(C)oc2ccc(N(C(=O)c3ccncc3)S(=O)(=O)c3ccc(C)cc3C)cc12,n,n[10 µM],u,n,n,n
O=C(NCc1ccccn1)c1cccc(NS(=O)(=O)c2ccccc2F)c1,n,n[10 µM],n,n,n,1.3µM
O=C(CSc1nnc(-c2ccco2)c(-c2ccco2)n1)Nc1ccccc1,25µM,n,16µM,x,n,2µM
CC(C)NC(=O)c1onc(CSc2ccccc2)c1C(=O)O,n,n,n,n,n,n
CNC(=S)N(CCc1ccc(S(N)(=O)=O)cc1)C1CC(=O)N(c2ccccc2F)C1=O (stereo not given),x,n[10 µM],u,n,n[9.22 µM],n
O=C(c1cc2ccccc2o1)N1CCCCCC1,7.9µM,n[10 µM],n,n,n,u
Cc1onc(-c2c(Cl)cccc2Cl)c1C(=O)Nc1ccc2c(c1)OCO2,n,n,n,n,n,n
COc1ccc(C(=O)NCCC2=CCCCC2)cc1,n,n[10 µM],n,n,n,n
CC(C)(C)C(=O)N=C1SC2CS(=O)(=O)CC2N1c1ccc2c(c1)OCO2 (stereo not given),n,n,n,n,n,n
O=C(NNC(=O)c1cc(O)c(O)c(O)c1)NC1CCCCC1,u,n,7.1µM,n,n,n
Cc1cccc2c1N(CCOc1ccccc1Cl)C(=O)C2=O,n,n[10 µM],n,n,n,n
O=C(NC1CCCCC1)Sc1ccc(Cl)cc1,8.91µM,n[10 µM],n,n,n,u
CCOc1ccc(-n2c(-c3ccc(Br)cc3)c[n+]3c2CCCCC3)cc1,x,n,n,n,u,n
CCC(=O)c1ccc(N2CCCCCC2)c(F)c1,15.8µM,n,n,n,n,u
CC(=O)c1sc(Nc2nc(C)cc(C)n2)nc1C,14µM,n,n,n,n[9.22 µM],0.89µM
COc1ccccc1NC(=O)C/C(C)=N/NC(=O)COc1c(Br)cc(Br)cc1OC,x,n,n,n,u,7.94µM
COC(=O)C1=CO[C@@H](O[C@H]2OC(CO)C(O)C(O)C2O)C2C1CC(O)C2C (stereo not given in full),n,x,n,x,x,n
Cc1ccc(OCCN2CCN(CC(O)Cn3c4ccccc4c4ccccc43)CC2)cc1 (stereo not given),u,n[10 µM],8.91µM,n,u,u
O=C(CCc1ccc(S(=O)(=O)N2CCOCC2)cc1)N/N=C/c1ccc(O)c(O)c1O,u,x,10µM,u,n,12.6µM
N#Cc1cc2c(nc1SCC(=O)N1CCCCC1)CCCCC2,25µM,n[0.074 µM],n,n,n,22µM
Cc1cccc(Cn2c(C)nc3c(N)c(C)c(C)cc32)c1,x,n[10 µM],n,n,n,n
Nc1nn(-c2ccccc2)c(N)c1N=Nc1ccccc1,n,n[10 µM],n,n,n,n
COc1cc(OC)c(C2N(c3ccc(Cl)cc3)C(=O)C3CCCN32)cc1OC (stereo not given),n,n,n,n,n,n
N=C1C(=O)OCC1c1ccccc1NC(=O)Nc1ccccc1 (stereo not given),x,x,u,n,n,n
S=C(NNc1ccnc2cc(Cl)ccc12)Nc1ccccc1Cl,25µM,x,n,n,n,u
CCOC(=O)C1CCCN(Cc2nc3ccc([N+](=O)[O-])cc3c(=O)n2-c2ccc(OC)cc2OC)C1 (stereo not given),x,n,n,n,n,n
